Fam108B counter: blocks mouse Fam108B hydrolase in RBBP9 counter-screen; inhibition, % at 9.51 µM; recombinant Fam108B, FP-Rh probe fluorescence polarization; hit rate 0.33% among 300,000;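 active = inhibition above the screen mean inhibition plus 3 SD, computed separately per campaign, cut at about 18% in these data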;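 note: inhibitors lower polarization as less probe binds the enzyme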
pPAFAH inh: pPAFAH (human) enzyme inhibition | inhibition, % at 3.39 µM | Q13093 | recombinant pPAFAH, FP-rhodamine probe fluorescence polarization | hit rate 1.5% among 330,000;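 active = inhibition above the mean inhibition across the screen plus 3 SD, cut at about 25% in these data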;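 note: inhibitors block binding of the rhodamine activity-based probe so polarization drops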
Target sequence (Q13093 whole entry, looked up): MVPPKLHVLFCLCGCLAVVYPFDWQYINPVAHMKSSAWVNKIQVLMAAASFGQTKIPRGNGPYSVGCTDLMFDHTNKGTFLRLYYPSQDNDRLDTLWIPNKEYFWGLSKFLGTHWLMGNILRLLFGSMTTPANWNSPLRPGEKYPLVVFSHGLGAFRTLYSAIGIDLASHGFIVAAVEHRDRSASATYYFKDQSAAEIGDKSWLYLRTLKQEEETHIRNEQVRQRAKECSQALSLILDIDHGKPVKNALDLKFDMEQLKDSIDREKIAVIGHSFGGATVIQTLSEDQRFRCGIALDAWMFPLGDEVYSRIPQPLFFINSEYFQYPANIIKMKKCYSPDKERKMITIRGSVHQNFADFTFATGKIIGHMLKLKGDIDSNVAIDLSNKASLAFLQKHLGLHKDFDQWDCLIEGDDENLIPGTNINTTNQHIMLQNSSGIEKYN
PME-1 primary: PME-1 (human) inhibition | Q9Y570 | recombinant PME-1, FP-Rh probe fluorescence polarization | inhibition, % at 5.9 µM | hit rate 0.53% among 320,000 | AID 2130;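 active = inhibition above the campaign mean of all compounds plus 3 SD, cut at about 26% in these data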;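 note: competitive labeling of PME-1 active site by serine hydrolase directed probe; inhibitors block probe labeling so polarization falls and inhibition rises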
GSTO1 inh: blocks human GSTO1 in RBBP9 counter-screen. P78417. recombinant GSTO1, activity-based probe fluorescence polarization. inhibition, % at 5.96 µM. hit rate 1.1% among 300,000. AID 1974;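 active = inhibition above the campaign mean inhibition plus 3 SD, cut at about 35% in these data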
Target sequence (P78417 whole entry, looked up): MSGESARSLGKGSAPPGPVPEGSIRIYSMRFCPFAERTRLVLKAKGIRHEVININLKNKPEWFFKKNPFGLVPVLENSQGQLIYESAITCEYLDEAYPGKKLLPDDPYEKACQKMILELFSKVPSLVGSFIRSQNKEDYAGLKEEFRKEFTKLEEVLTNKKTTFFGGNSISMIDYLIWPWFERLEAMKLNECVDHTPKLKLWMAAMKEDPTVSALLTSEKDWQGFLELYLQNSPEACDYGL
PAD4 inh: PAD4 (human) enzyme inhibition; hit rate 0.41% among 330,000; AID 485272; recombinant PAD4, RCA probe fluorescence polarization; inhibition, % at 6.36 µM;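 active = percent inhibition above a cutoff equal to the mean of all tested compounds plus 3 SD, cut at about 15% in these data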
Fam108b inh conf: Fam108b (mouse) hydrolase inhibition, confirmation assay. shares compounds with Fam108B counter. recombinant Fam108b, FP-Rh probe fluorescence polarization. inhibition, % at 9.51 µM. hit rate 44% among 930. AID 1978;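 active = inhibition above a limit from the primary screen, the mean over all compounds plus 3 SD, cut at about 19% in these data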;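 note: inhibitors free the probe so polarization falls as inhibition rises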
Fam108b inh: mouse ABHD17B inhibition | shares compounds with Fam108B counter | recombinant Fam108b, gel-based ABPP, fluorophosphonate probe | inhibition, % at 20 µM | hit rate 44% among 260; in the data active = inhibition above about 40%
GSTO1 inh conf: GSTO1 (human) inhibition, confirmation; AID 2176; shares compounds with GSTO1 inh; hit rate 54% among 2,400; inhibition, % at 5.96 µM; recombinant GSTO1, probe fluorescence polarization;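 active = inhibition above the primary screen's cutoff, its mean inhibition plus 3 SD, cut at about 35% in these data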;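 note: loss of polarization as inhibitors block binding of rhodamine sulfonate ester activity probe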
pPAFAH FP conf: confirmation of human plasma PAF acetylhydrolase (pPAFAH) inhibitors. shares compounds with pPAFAH inh. recombinant pPAFAH, FP-Rh probe fluorescence polarization. inhibition, % at 3.39 µM. hit rate 72% among 2,300. AID 463230;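 active = mean inhibition of the triplicate above the hit cutoff set for the earlier primary screen, cut at about 25% in these data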
PAD4 confirm: PAD4 (human) inhibition, confirmed; shares compounds with PAD4 inh; recombinant PAD4, RCA probe fluorescence polarization; inhibition, % at 6.36 µM; hit rate 28% among 1,200;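 active = mean inhibition across replicates above the hit cutoff set by the earlier primary screen, cut at about 15% in these data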;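 note: inhibitors block active-site labeling by the probe so polarization falls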
Hits are given with their value; i = inactive; nt = no result given. The list is not random: actives were taken first. Their share in the collection is about 2.3%.

SMILES | Fam108B counter | pPAFAH inh | PME-1 primary | GSTO1 inh | PAD4 inh | Fam108b inh conf | Fam108b inh | GSTO1 inh conf | PAD4 confirm | others
COc1ccc(OC)c(C(=O)CSc2nnc(Cc3cccs3)n2CCc2ccccc2)c1 | i | i | i | i | i | nt | nt | nt | nt
CCn1c(CSc2nccn2C)nc2cc(C(=O)O)ccc21 | 20 | i | i | i | 35 | 59 | i | nt | 43
N#Cc1c(NC(=O)C2CC=CCC2C(=O)O)sc2c1CCCCCC2 (stereo unspecified) | i | i | i | i | i | nt | nt | nt | nt
NS(=O)(=O)c1ccc(NNC(=O)c2ccccc2)cc1 | i | i | i | i | i | nt | nt | nt | nt
Cc1ccc(C)c(C(C)NC(=O)Cc2cccs2)c1 (stereo unspecified) | i | i | i | i | i | nt | nt | nt | nt
Cc1ccccc1NC1=C/C(=N\S(=O)(=O)c2ccc(C(=O)O)cc2)c2ccccc2C1=O | 54 | i | 36 | 90 | 71 | 89 | i | 93 | 58
N#Cc1c(NC(=O)c2ccc(Br)o2)n(-c2ccccc2)c2nc3ccccc3nc12 | 33 | i | i | 74 | 36 | 34 | i | 85 | 20
O=C1OC(Nc2cc(Br)cc3cccnc23)c2ccccc21 (stereo unspecified) | 47 | 30 | 28 | 86 | 61 | i | nt | nt | i
CCOc1cc(/C=N/Nc2cc(C)nc(-n3nc(C)cc3C)n2)ccc1O | i | i | i | i | i | nt | nt | nt | nt
CCCn1nc([N+](=O)[O-])c(C(C#N)c2nc3ccccc3s2)c(Cl)c1=O (stereo unspecified) | 31 | 56 | 36 | 66 | 19 | 31 | i | 44 | 23 | pPAFAH FP conf=51
Nc1ccc(O)c2c1C(=O)c1ccccc1C2=O | 53 | 83 | 56 | 49 | 49 | 49 | i | 37 | 41 | pPAFAH FP conf=46
Cc1nn(-c2ccccc2)c(C)c1NC(=O)COC(=O)c1ccccc1 | nt | i | i | nt | i | nt | nt | nt | nt
O=C1C(Nc2cccc(O)c2)=C(N2CCCCC2)C(=O)c2ccccc21 | 20 | i | i | 79 | 18 | 21 | nt | 63 | i
COc1ccc([N+](=O)[O-])cc1/C=N/Nc1nc(N2CCCCC2)nc(N2CCCCC2)n1 | i | i | i | i | i | nt | nt | nt | nt
COc1ccc(S(=O)(=O)/N=C2\C=C(Nc3ccc(O)cc3)C(=O)c3ccccc32)cc1 | 28 | 26 | 36 | 94 | 62 | 37 | 65 | 89 | 58
C=CCn1c(NS(=O)(=O)c2ccccc2)c(S(=O)(=O)c2ccc(C)cc2)c2nc3ccccc3nc21 | 74 | i | 33 | 101 | 76 | i | nt | 88 | i
COCCCNc1c2c3c(cccc3[nH]c1=O)C(=O)c1ccccc1-2 | 106 | 106 | 124 | 79 | 135 | 131 | i | 92 | 151 | pPAFAH FP conf=84
COCCNCC(=O)Nc1ccccc1Sc1ccccc1 | i | i | i | i | i | nt | nt | nt | nt
CC(C(=O)N1CCCC1)N(C)CC(=O)Nc1cccc(F)c1 (stereo unspecified) | nt | i | i | nt | i | nt | nt | nt | nt
CNc1ccc2c3c(cccc13)C(=O)N(C)C2=O | 62 | 54 | 77 | 40 | 95 | 47 | i | i | 86 | pPAFAH FP conf=39
O=C(O)CSc1cc(NS(=O)(=O)c2ccc(Br)cc2)c2ccccc2c1O | 22 | i | 30 | 90 | 31 | i | nt | 81 | i
Cc1cc(=O)[nH]c(SCC(=O)c2ccc(O)c(O)c2)n1 | i | i | i | i | i | nt | nt | nt | nt
Cn1c(=O)c(Nc2ccc(Cl)cc2)c2c3c(cccc31)C(=O)c1ccccc1-2 | 32 | i | 31 | i | 33 | 34 | i | nt | 50
CC(=O)Nc1ccc(NC2=C/C(=N/S(=O)(=O)c3cccs3)c3ccccc3C2=O)cc1 | 41 | 31 | i | 87 | 65 | 40 | nt | 86 | 45
OCCNC(=S)Nc1ccc2nsnc2c1 | 28 | i | i | 85 | 28 | i | nt | nt | i
SMILES | Fam108B counter | pPAFAH inh | PME-1 primary | GSTO1 inh | PAD4 inh | Fam108b inh conf | Fam108b inh | GSTO1 inh conf | PAD4 confirm | others
CC(=O)Nc1ccc(N2C(=O)c3cccc4c(O)ccc(c34)C2=O)cc1 | 26 | i | i | i | 39 | i | nt | nt | 36
Cc1ccc(S(=O)(=O)N2CCN(S(=O)(=O)N3CCC(C)CC3)CC2)c(C)c1 | i | i | i | i | i | nt | nt | nt | nt
Cc1cc(NS(=O)(=O)c2ccc(C(C)C)cc2)no1 | i | i | i | i | i | nt | nt | nt | nt
Cc1ccccc1NC1=C/C(=N\S(=O)(=O)c2cccs2)c2ccccc2C1=O | 41 | i | 30 | 92 | 70 | 60 | 60 | 88 | 53
COc1ccc(N=C2NC(=O)S/C2=C\c2ccc(N(C)C)cc2)cc1 | 32 | i | 47 | i | 36 | 28 | nt | nt | 47
Nc1nc(C2CC2)c(Sc2sc(N)nc2C2CC2)s1 | i | i | i | i | i | nt | nt | nt | nt
COc1ccc2noc3c2c1C(=O)c1ccccc1-3 | 20 | 38 | 26 | i | 143 | 23 | nt | nt | 144 | pPAFAH FP conf=25
O=C(O)c1ccc(S(=O)(=O)/N=C2\C=C(Nc3ccccc3F)C(=O)c3ccccc32)cc1 | 49 | i | i | 91 | 67 | 66 | 85 | 93 | 65
COc1ccccc1NC(=O)c1ccc(NC(=O)CSc2nc(N)cc(=O)[nH]2)cc1 | nt | i | i | nt | i | nt | nt | nt | nt
O=C(NCCCNC(=O)c1cnccn1)c1ccc(Br)cc1 | i | i | i | i | i | nt | nt | nt | nt
Nc1nc(-c2ccco2)cs1 | i | i | i | i | i | nt | nt | nt | nt
CC(C)C1Cc2c(sc3c2c(=O)n(-c2ccccc2)c2n[nH]c(=S)n32)CO1 (stereo unspecified) | i | i | i | i | i | nt | nt | nt | nt
O=C(CCCSc1ccccc1)Nc1nc(-c2ccco2)c(-c2ccco2)s1 | 47.2 | 56.1 | 33.0 | i | i | 32.2 | 75.0 | nt | nt | pPAFAH FP conf=i
O=C1C(Cl)=C(N2CCN(c3ccccc3[N+](=O)[O-])CC2)C(=O)c2ccccc21 | 30 | i | i | 82 | 29 | 32 | i | 88 | i
N#C/C(=C\c1ccc(OCC(N)=O)cc1)S(=O)(=O)c1ccccc1 | i | i | i | i | i | nt | nt | nt | nt
CC(=O)Nc1ccc(-c2csc(NC(=O)C3CC(=O)N(c4ccc5c(c4)OCCO5)C3)n2)cc1 (stereo unspecified) | i | i | i | i | i | nt | nt | nt | nt
COc1ccc2cc(C3(C)NC(=O)N(CC(=O)NCCC4=CCCCC4)C3=O)ccc2c1 (stereo unspecified) | i | i | i | i | i | nt | nt | nt | nt
CNS(=O)(=O)c1ccc(C(=O)NCC(=O)NC(C)c2cccs2)cc1 (stereo unspecified) | nt | i | i | nt | i | nt | nt | nt | nt
O=C1c2cccc3c(O)ccc(c23)C(=O)N1c1ccc(Cl)cc1 | 20 | 28 | 37 | i | 34 | i | nt | nt | 31
COc1ccc(Nc2cc(C(=O)NCCCN3CCOCC3)c3ccccc3n2)c(OC)c1 | i | i | i | i | i | nt | nt | nt | nt

High-throughput results deposited in PubChem by The Scripps Research Institute Molecular Screening Center.
